Sfp PPTase inh – qHTS Assay for Inhibitors of Bacillus subtilis Sfp phosphopantetheinyl transferase (PPTase); 4'-phosphopantetheinyl transferase ffp (Bacillus subtilis), Q9F4F7; Potency, µM, for the others: largest response in the series, negative = inhibition, most hits filed as inhibitors; hit rate 3.5% among 310,000; Biochemical Sfp PPTase activity, qHTS; AID 1490, 2009;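 further: the enzyme is Sfp with the accession as filed and its product quenches rhodamine fluorescence; 0% = enzyme reaction without inhibitor and -100% = no enzyme wells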
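Step 1, compound plus 15 nM Sfp-PPTase, 15 min, room temperature. Step 2, add rhodamine-CoA (5 uM) and BHQ-2-YbbR (12.5 uM). Step 3, read 525/598 nm fluorescence at 0 and 30 min.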
ALDH1A1 block – qHTS Assay for Inhibitors of Aldehyde Dehydrogenase 1 (ALDH1A1); Aldehyde dehydrogenase 1A1 (Homo sapiens), P00352; Purified ALDH1A1, NADH fluorescence, propionaldehyde substrate; Potency, µM (titrated, usually from 75.3 µM), inactives show top-dose activity, negative = inhibition, usual class: inhibitors; hit rate 7.3% among 220,000; AID 1030, 2008; active means well fitted inhibition curve with a large enough effect, not every such curve was filed as active; inconclusive means small, poorly fitted or top-dose-only effect, or another doubt; inactive means no such curve, though single readings can be large or run the other way;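 further: plate controls were no enzyme wells and a reference inhibitor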
PLK1 PBD block – qHTS for Inhibitors of PLK1-PDB (polo-like kinase 1 - polo-box domain): Primary Screen. hit rate 2.8% among 360,000. Potency, µM, inactives show max response, negative = inhibition, hits mostly inhibitors. Plk1 PBD binding of FITC phosphopeptide, fluorescence polarization. Serine/threonine-protein kinase PLK1 (Homo sapiens), P53350; further: series mostly up to about 57 µM; nearly all actives have a fitted effect of over 65% in size
Target sequence (P53350 whole entry, looked up, the tested form may be a part): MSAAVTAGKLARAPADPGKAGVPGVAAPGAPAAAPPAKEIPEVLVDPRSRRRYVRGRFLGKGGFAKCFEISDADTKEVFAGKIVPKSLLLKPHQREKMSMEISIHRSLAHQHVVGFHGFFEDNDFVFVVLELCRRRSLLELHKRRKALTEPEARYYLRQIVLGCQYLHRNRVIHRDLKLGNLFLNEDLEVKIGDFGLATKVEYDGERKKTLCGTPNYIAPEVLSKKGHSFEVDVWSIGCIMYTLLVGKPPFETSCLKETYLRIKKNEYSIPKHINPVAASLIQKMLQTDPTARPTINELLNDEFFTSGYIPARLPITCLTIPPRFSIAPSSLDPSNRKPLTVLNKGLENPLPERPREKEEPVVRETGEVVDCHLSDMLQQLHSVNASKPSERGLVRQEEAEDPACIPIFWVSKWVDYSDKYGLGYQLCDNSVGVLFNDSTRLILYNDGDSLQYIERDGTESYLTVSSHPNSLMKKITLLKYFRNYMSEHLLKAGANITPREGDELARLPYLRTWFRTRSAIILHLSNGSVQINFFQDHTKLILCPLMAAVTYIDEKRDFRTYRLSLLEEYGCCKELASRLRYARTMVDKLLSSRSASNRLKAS
VP16 counter – VP16 counterscreen qHTS for inhibitors of ROR gamma transcriptional activity; Drosophila S2 Gal4-VP16 UAS-luciferase, luminescence, 20 h; Potency, µM (top dose mostly 53.6 µM), for the others: at the highest dose activity, negative = inhibition, hits mostly inhibitors; hit rate 3.5% among 310,000;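 further: Gal4-VP16 expression switched on by copper sulfate through the metallothionein promoter; nearly all actives have a fitted effect of over 50% in size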
RORg inh – qHTS for inhibitors of ROR gamma transcriptional activity. Potency, µM (top dose mostly 53.6 µM), inactives show at the top dose activity change, negative = inhibition, usual class: inhibitors. Drosophila S2 Gal4-RORgamma UAS-luciferase reporter, 20 h. hit rate 5.4% among 310,000. Nuclear receptor ROR-gamma (Mus musculus), P51450; further: nearly all actives have a fitted effect of over 60% in size
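Using a luciferase readout, inhibitors were identified by reduced reporter activity in Drosophila cells coexpressing a copper-inducible Gal4–ROR gamma fusion and UAS-driven Photinus luciferase, incubated 20 hr after 700 uM copper sulfate.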
TbPYK confirm – qHTS of Trypanosoma Brucei Inhibitors: Confirmatory Assay for Cherry-picked Compounds. shares compounds with PLK1 PBD block. recombinant TbPYK, Kinase-Glo ATP luminescence. Potency, µM (series often up to 76.9 µM), without a hit: top-dose activity change, negative = inhibition, usual class: inhibitors. hit rate 67% among 890. AID 720569, 2013; further: nearly all actives have a fitted effect of over 70% in size
TbPYK ADP-Glo – qHTS of Trypanosoma Brucei Inhibitors: Orthogonal Assay for Cherry-picked Compounds. shares compounds with PLK1 PBD block. recombinant TbPYK, ADP-Glo luminescence, 60 min. Potency, µM (titrated, usually from 76.9 µM), without a hit: top-dose activity change, negative = inhibition, usual class: inhibitors. hit rate 62% among 890; further: nearly all actives have a fitted effect of over 75% in size
* marks the source's active call; other numbers are inactive results; [ ] = another dose, or the depositor's remark. Sampled rows, rich in hits. Any-hit rate of the full collection: about 12%. Unless noted, the call rests on the fitted dose curve; in most records, active means well fitted curve in the direction sought with a large enough effect; inconclusive means small, poorly fitted or top-dose-only effect, or another doubt; inactive means no such curve, though single readings can be large; an effect the other way counts as inactive or inconclusive. Unless noted, on the % scale 0 is the no-effect control and ±100 the full control effect; potency means the concentration at half of the fitted maximal effect.

For COC(=O)C1(C(=O)OC)C/C=C\C/C=C\c2ccccc2[C@@H]1C[N+](=O)[O-] the results were Sfp PPTase inh -8%, ALDH1A1 block 2%, VP16 counter -6% and RORg inh 0%.
Cc1nnc(N2CCN(c3ccccc3)CC2)[nH]c1=O was read as Sfp PPTase inh 15%, ALDH1A1 block 7%, PLK1 PBD block 3µM*, VP16 counter 0%, RORg inh 1%, TbPYK confirm 3% and TbPYK ADP-Glo -3%.
Screening Cc1onc(-c2ccccc2Cl)c1C(=O)N1CCCc2ccccc21 returned Sfp PPTase inh 14%, ALDH1A1 block 2%, PLK1 PBD block -6%, VP16 counter -2%, RORg inh -16%, TbPYK confirm 7.9µM* and TbPYK ADP-Glo 8.9µM*.
For NS(=O)(=O)c1ccc(N=Nc2c[nH]c(=O)c(O)c2)cc1 the results were Sfp PPTase inh 45µM*, ALDH1A1 block inconclusive, PLK1 PBD block inconclusive, VP16 counter -12%, RORg inh -18%, TbPYK confirm inconclusive and TbPYK ADP-Glo -12%.
For CCOc1ccccc1-n1c(=S)sc2c(=O)n(-c3ccc(C)cc3)c(=S)[nH]c21 the results were Sfp PPTase inh 45µM*, ALDH1A1 block 7.9µM*, PLK1 PBD block 6.7µM*, VP16 counter 2%, RORg inh -40%, TbPYK confirm 4.5µM* and TbPYK ADP-Glo 6.3µM*.
Screening CC(C)(C)OC(=O)N1O[C@H]2CC1[C@@H]1[C@@H]2N=NN1CCc1ccncc1 returned PLK1 PBD block -5%, TbPYK confirm 7.9µM* and TbPYK ADP-Glo 14µM*.
CC(=O)O[C@H]1C2=C(C(=O)[C@H]3O[C@@H]31)[C@@H]1[C@@H]3[C@@H](C)OC=C4[C@H](O)[C@H]5O[C@@H]5C(=O)[C@]43C2O[C@H]1C was read as Sfp PPTase inh 22%, ALDH1A1 block 13%[13.5 µM], VP16 counter -3%[10 µM] and RORg inh -33%[10 µM].
Screening COc1ccc(N2C(=O)/C(=C/N(C)C)NC2=S)cc1 returned Sfp PPTase inh 56µM*, ALDH1A1 block 3%, PLK1 PBD block -7%, VP16 counter -2%, RORg inh -14%, TbPYK confirm 5.6µM* and TbPYK ADP-Glo 13µM*.
`Cc1cccc(N2C(=O)C=CC2=O)c1` gave PLK1 PBD block 30µM*, TbPYK confirm inconclusive and TbPYK ADP-Glo inconclusive.
O=C(Cc1ccccc1)NCC(=O)Nc1cccc(Cl)c1 was read as Sfp PPTase inh 9%, PLK1 PBD block 3%, VP16 counter 4% and RORg inh 7%.
`CCCS(=O)(=O)NC(=O)C1(C)CCCN(C(=O)c2ccccc2F)C1` (stereo not given) gave PLK1 PBD block 1%.
For CC(C)C[C@@H](CN)NC(=O)c1nc[nH]c1C(=O)N[C@@H](CC(=O)O)C(=O)CNC[C@H](C)NC(=O)c1nc[nH]c1C(=O)N[C@@H](CC(=O)O)C(=O)O the results were PLK1 PBD block -14%.
CC1CCCCN1CCCNC(=O)c1ccc(Cc2nc3ccccc3[nH]2)cc1 (stereo not given) was read as ALDH1A1 block 4%.
`COc1cccc2sc(Nc3nc(-c4cc5ccccc5oc4=O)cs3)nc12` gave Sfp PPTase inh inconclusive, ALDH1A1 block inconclusive, PLK1 PBD block -10%, VP16 counter inconclusive and RORg inh inconclusive.
CCc1nnc(NS(=O)(=O)c2ccc(NC(=O)c3ccccc3)cc2)s1 was read as Sfp PPTase inh 16%, PLK1 PBD block -10%, VP16 counter 0% and RORg inh -1%.
`CN(C)c1ncnc2ccc(-c3cccnc3)cc12` gave Sfp PPTase inh 1%, ALDH1A1 block -3%, VP16 counter -10% and RORg inh inconclusive.
Screening CCn1c(CCCc2nc3c([nH]2)c(=O)n(C)c(=O)n3C)nc2c1c(=O)n(C)c(=O)n2C returned ALDH1A1 block 3%[13.5 µM].
`CC(C)CC1CC(=O)OC1(C)C(=O)CSc1nc2ccccc2s1` (stereo not given) gave Sfp PPTase inh -22%, ALDH1A1 block 8.9µM*, PLK1 PBD block 19µM*, VP16 counter -2%, RORg inh inconclusive, TbPYK confirm inconclusive and TbPYK ADP-Glo inconclusive.
For CCOC(=O)CCSc1nc(N2CCOCC2)c2c(c1C#N)CC(C)(C)OC2 the results were Sfp PPTase inh -2%, PLK1 PBD block -10%, VP16 counter -10%, RORg inh -14%, TbPYK confirm 11µM* and TbPYK ADP-Glo 11µM*.
CCn1c(CCNC(=O)c2cccs2)nnc1SCC(=O)c1ccc(OC)cc1 was read as PLK1 PBD block inconclusive, TbPYK confirm 0.89µM* and TbPYK ADP-Glo 14µM*.
For Cc1onc(-c2c(F)cccc2Cl)c1C(=O)N1CCCc2ccccc21 the results were Sfp PPTase inh 18%, ALDH1A1 block 7%, PLK1 PBD block -2%, VP16 counter 1%, RORg inh -3%, TbPYK confirm 8.9µM* and TbPYK ADP-Glo 7.9µM*.
Screening COC(=O)C1C(C(=O)OC)C1(c1ccccc1)c1ccccc1 (stereo not given) returned Sfp PPTase inh 16%, PLK1 PBD block 4%, VP16 counter 5% and RORg inh -6%.
CCOC(=O)[C@]12CCC=C1N(Cc1ccc3c(c1)OCO3)C(=O)[C@H](CC(=O)NCc1cccs1)C2 was read as PLK1 PBD block -2%.
`Cc1cnc(CNC(=O)C2CCC(=O)N(CCc3ccc(Cl)cc3)C2)cn1` (stereo not given) gave Sfp PPTase inh 7%, PLK1 PBD block 1%, VP16 counter -6% and RORg inh -22%.
For O=C1N=c2ccccc2=C1c1c(O)n(-c2cccc(F)c2)[nH]c1=O the results were Sfp PPTase inh 11µM*, ALDH1A1 block 25µM*, PLK1 PBD block 5.3µM*, VP16 counter -13%, RORg inh 5%, TbPYK confirm 3.5µM* and TbPYK ADP-Glo 7.9µM*.

Source: PubChem BioAssay
